# IEC-6 cytotox: cytotoxicity in IEC-6 intestinal epithelial cells, primary screen, cytotoxicity control for KLF5 inhibitor project, cell-based, luminescence | IEC-6 cytotoxicity, luminescence viability | inhibition, % at 5 µM | 0.78% of 290,000 active; in the data active = inhibition above about 22%;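 also: 0% = plate median of test compound wells and 100% = cytotoxic reference compound wells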
# BaF3 tox: parental Ba/F3 cell viability inhibition, counter-screen for JAK2V617F inhibitor project, murine pro-B, CellTiter-Glo luminescence; CellTiter-Glo ATP luminescence; inhibition, % at 5.6 µM; 1.1% of 220,000 active;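 active = inhibition above a per-campaign cutoff, the mean inhibition of all tested compounds plus 3 SD, cut at about 27% in these data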;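 also: 0% = DMSO wells and 100% = JAK Inhibitor I control wells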
# APP transl inh: inhibitors of APP translation via 5'UTR reporter, primary screen, APP 5'UTR luciferase, SH-SY5Y cells; SH-SY5Y APP 5'UTR-luciferase reporter, luminescence; inhibition, % at 2 µM; 0.82% of 190,000 active; AID 1285, 2008;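 active = inhibition above a set limit, derived from the sample mean plus 3 SD, cut at about 45% in these data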
# Ba/F3 V617F tox: reduced viability of JAK2V617F-dependent Ba/F3 cells, primary screen, JAK2V617F inhibitor project, cell-based, Ba/F3 EpoR-JAK2V617F, luminescence | ATP luminescence | AID 1446, 2008 | inhibition, % at 5.6 µM | 1.1% of 220,000 active;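 active = inhibition above the campaign mean plus 3 SD over all tested compounds, cut at about 24% in these data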;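 also: cytokine-independent growth of Ba/F3 cells driven by EpoR plus mutant JAK2; 0% = DMSO-treated cells and 100% = JAK inhibitor I control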
# KLF5 inhibitor: KLF5 expression inhibitors, primary screen, DLD-1 cells, luminescence; DLD-1 KLF5 promoter-luciferase reporter; inhibition, % at 5 µM; 0.23% of 290,000 active;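 active = inhibition above a per-plate limit of that plate's mean compound inhibition plus 3 SD, cut at about 60% in these data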;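 also: 0% = DMSO wells and 100% = LY294002 at 200 µM; higher means less KLF5 promoter-driven luciferase light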
# aSyn UTR inh: MLPCN primary screen, SNCA 5' untranslated region; alpha-synuclein 5'UTR reporter, inhibitor activity; inhibition, % (tested at 7.5 µM); 0.82% of 300,000 active; AID 1813, 2009; in the data active = inhibition above about 60%;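 also: H4 neuroglioblastoma cells stably carrying SNCA 5'UTR luciferase fusion; 0% = DMSO wells and 100% = positive control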
# Starred values were filed as active, the others as inactive; ? = inconclusive; / = no result shown. Sampled rows, rich in hits. Any-hit rate of the full collection: about 2.2%.
SMILES,IEC-6 cytotox,BaF3 tox,APP transl inh,Ba/F3 V617F tox,KLF5 inhibitor,aSyn UTR inh
Cc1ccccc1N/C(=N/S(=O)(=O)c1cc(F)ccc1F)c1ccccc1,-2.5,/,/,/,-1.4,-0.1
C=C(C)CSc1nc2sc3c(c2c(=O)n1C1CCCCC1)CCN(C)C3,1.5,54.5*,/,50.6*,-1.2,32.3
Cc1ccc2ccc3cccnc3c2n1,71.6*,/,/,/,-21.0,-51.3
Cc1ccc2ncnc(Nc3ccccc3)c2c1,17.1,18.9,1.7,-3.1,-0.1,-18.4
CCOc1ccc(N(CC(=O)Nc2ccccc2C)S(=O)(=O)c2c(C)noc2C)cc1,62.7*,53.5*,65.9*,78.2*,27.8,?
O=C(NCc1nnnn1-c1ccc(F)c(F)c1)c1ccc2c(c1)OCO2,/,/,/,/,/,-3.7
COc1cc(/C=C(\C#N)c2ccccn2)cc(OC)c1O,0.0,-1.3,/,5.7,4.7,-48.9
CCN(CC)CCNC(=O)c1ccc(Cl)c(S(=O)(=O)Nc2ccc(Cl)cc2)c1,0.9,7.2,59.9*,2.1,-10.3,10.5
Cc1cc(C)n(CCC(=O)N/N=C/c2c(O)ccc3ccccc23)n1,5.0,-8.2,/,-0.7,39.8,73.3*
Cc1noc(C)c1S(=O)(=O)N1CCC(C(=O)Nc2ccccn2)CC1,2.2,39.6*,10.7,1.9,-16.4,10.0
CCN(CC)c1ccc(/C=N/NC(=O)c2ccco2)cc1,8.9,10.2,48.6*,5.7,-63.5,-38.7
OCCNc1c2ccccc2nc2c(F)c(F)c(F)c(F)c12,10.8,8.5,87.3*,1.7,-12.2,-83.6
COC(=O)[C@@H]1[C@H](CCc2ccccc2)NC(=O)N(Cc2ccccc2)[C@@H]1C,/,/,/,/,/,31.1
COc1ccc(N2CC(O)(c3ccc(F)cc3)[N+]3=C2CCCC3)cc1 (configuration not stated),2.0,5.1,-15.7,-0.8,-15.3,-2.9
COc1cccc(C(=O)N/N=C(/CCC(=O)O)c2ccccc2)c1,12.0,5.5,-2.7,-0.1,-6.7,-32.4
CC(=O)Nc1cccc(NC(=O)CSc2nc(=O)n(CCN3CCOCC3)c3c2CCCC3)c1,/,/,/,/,/,1.4
O=C(c1ccco1)N1CCN(C(=O)c2ccc(CS(=O)c3ccc(Cl)cc3)o2)CC1 (configuration not stated),-7.7,/,/,/,-24.5,5.2
COc1ccc(NS(=O)(=O)c2cc(NC(=O)c3nc4nc(C)cc(C)n4n3)ccc2C)cc1,1.3,7.9,0.0,6.4,-24.8,/
CCN(c1ccccc1)S(=O)(=O)c1ccc(OC)c(NC(=O)CNC)c1,4.9,29.6*,-11.7,7.6,-24.2,-5.8
CCCCCCCCn1cnc2c(N)c(C)c(C)cc21,18.8,59.6*,6.4,75.8*,-19.2,-23.9
Cc1cc(C)c2nc(NNC(=O)c3ccc(S(=O)(=O)N4CCCC(C)C4)cc3)sc2c1 (configuration not stated),7.0,4.7,7.1,-3.6,24.3,72.9*
O=C(O)/C=C/c1cccc(OCc2ccccc2)c1,5.9,-0.9,-6.7,1.7,-15.7,-5.3
O=C(Nc1ccc(F)cc1F)Nc1ccc(F)cc1F,-0.9,55.7*,-45.3,17.8,-68.5,-86.6
O=C1C=C(c2cccs2)C[C@H](c2ccccc2)[C@H]1n1nnc([N+](=O)[O-])n1,8.3,11.2,16.4,17.7,4.9,71.2*
COc1cccc2sc3ccc(C#CC4(O)CCCCC4)cc3c(=O)c12,1.3,/,/,/,-116.2,-190.8
SMILES,IEC-6 cytotox,BaF3 tox,APP transl inh,Ba/F3 V617F tox,KLF5 inhibitor,aSyn UTR inh
CN(C)c1cc[n+](CC(=O)c2ccc(-c3ccccc3)cc2)cc1,2.7,68.2*,3.1,98.6*,8.9,40.1
CC(=O)Nc1ccc(NS(=O)(=O)c2cccc3nonc23)cc1,-1.2,/,/,/,-3.0,-15.0
COc1ccccc1-n1cc([C@@H]2C[C@H]3CN(c4ccccc4)C(=O)[C@]34CCCN24)cn1,-1.8,6.8,94.8*,-1.1,-17.4,-361.9
Cc1cc(C)c(S(=O)(=O)N2CCN(C(=O)c3ccc4c(c3)OCO4)CC2)c(C)c1,2.5,/,/,/,9.2,-19.8
CCOC(=O)Cc1csc(/N=C/c2c(O)n(-c3ccc(C)c(C)c3)c(=O)c3ccccc23)n1,-3.4,6.7,22.5,-2.5,-7.8,105.0*
CCN1CCN(/C=N/c2nc3c(s2)CCCC3)CC1,1.2,2.1,-76.3,-2.6,-26.4,65.6*
COc1cc(NS(=O)(=O)c2ccc(C)cc2C)cc(OC)c1OC,2.2,32.2*,7.2,15.2,-15.7,6.8
O=C(c1ccc2c(=O)n(-c3ccccc3)c(=S)[nH]c2c1)N1CCCCC1,1.1,63.5*,-2.5,44.8*,-21.4,4.2
Cc1ccc(C(=S)N2CCN(Cc3ccccc3)CC2)cc1,0.3,0.7,-21.3,-3.8,-31.7,7.3
O=C(Nc1cc(=O)[nH]c(=O)[nH]1)c1cccc(C(F)(F)F)c1,-1.8,/,/,/,-16.5,-4.0
Nc1nc(N)c2cc(Sc3ccc4ccccc4c3)ccc2n1,80.9*,101.2*,/,95.7*,26.3,96.1*
CCN(CC)CCNC(=O)c1cc2c(=O)n(CC)c3ccccc3c2s1,17.5,/,/,/,-49.3,-124.6
COC(=O)c1cc(C(=O)N2CCN(c3ncccn3)CC2)cc([N+](=O)[O-])c1,-5.2,/,/,/,-7.5,15.0
O=C(N1CCOCC1)N1CCc2ccccc21,4.4,/,/,/,-12.2,12.3
C/C(=N\NC(=S)Nc1ccc(F)cc1)C1CC1,-1.2,91.9*,20.4,8.5,-44.0,-30.3
CCN(CC(=O)Nc1cc(Cl)ccc1C)C(=O)c1ccc2c(=O)n3c(nc2c1)CCC3,/,/,/,/,/,-2.0
CC(=O)N(C(C)=O)c1ncc2c([nH]c3ccccc32)c1C#N,0.7,-1.6,-14.3,-3.8,-3.1,64.8*
CCN(CC)c1ccc(Nc2cc3n(c(=O)n2)CCc2cc(OC)c(OC)cc2-3)cc1,2.9,/,/,/,-59.9,74.2*
CCCOc1ccc(CCCN=C(N)N)cc1Cl,9.7,46.1*,/,25.1*,-1.8,-17.4
CCCCCNC(=O)N[C@H](C(=O)O)C(C)C,3.5,89.9*,-4.2,-4.9,3.4,-14.1
CC1(C)NC(=O)N(CCCCOc2ccc(Cl)cc2C=O)C1=O,10.2,76.2*,9.9,71.3*,-1.4,-8.1
COCc1[nH][nH]c(=O)c1C=Nc1ccc(C(F)(F)F)cc1,-7.8,5.5,2.5,-1.6,-4.8,-7.2
CC(=O)N(C1=C(N)C(=O)c2ccccc2C1=O)c1ccccc1,-3.1,/,/,/,-33.5,78.2*
O=C1c2ccccc2S(=O)(=O)c2cc(N3CCOCC3)ccc21,/,/,/,/,/,76.4*
Cc1nn(Cc2ccccc2)c(C)c1/C=N/NC(=O)c1ccccc1O,5.2,3.1,/,0.7,2.0,28.3
Cc1ccc(NC(=S)N2CCN(C(=O)C3CCCO3)CC2)cc1 (configuration not stated),8.9,3.3,7.7,3.0,5.2,-5.2
Cc1cccc(N2C(N)=NC(N)=NC23CCCCC3)c1,-5.6,61.4*,5.8,60.6*,-4.5,-4.8
Fc1ccccc1/C=C/c1ccc2ccccc2n1,2.3,4.7,-195.5,-0.1,-129.4,35.0
